Results as given in publication PMC7862700, “An all-to-all approach to the identification of sequence-specific readers for epigenetic DNA modifications on cytosine”.

Experiments:
Experiment in all cases: DAPPL (digital affinity profiling via proximity ligation, sequencing); 10 mM Tris-HCl pH 7.5, 50 mM NaCl, 1 mM DTT, 4% glycerol, room temperature, 30 min; GST-TFs on glutathione beads, 16-mer random dsDNA library, 0.1% formaldehyde crosslink after washing; high values mean tight binding
Details in all cases: protein: recombinant; tags: N-terminal GST; dsDNA, one strand shown
[1] = target: T1, FLI1 (Homo sapiens, UniProt Q01543 1-452)
T1 sequence: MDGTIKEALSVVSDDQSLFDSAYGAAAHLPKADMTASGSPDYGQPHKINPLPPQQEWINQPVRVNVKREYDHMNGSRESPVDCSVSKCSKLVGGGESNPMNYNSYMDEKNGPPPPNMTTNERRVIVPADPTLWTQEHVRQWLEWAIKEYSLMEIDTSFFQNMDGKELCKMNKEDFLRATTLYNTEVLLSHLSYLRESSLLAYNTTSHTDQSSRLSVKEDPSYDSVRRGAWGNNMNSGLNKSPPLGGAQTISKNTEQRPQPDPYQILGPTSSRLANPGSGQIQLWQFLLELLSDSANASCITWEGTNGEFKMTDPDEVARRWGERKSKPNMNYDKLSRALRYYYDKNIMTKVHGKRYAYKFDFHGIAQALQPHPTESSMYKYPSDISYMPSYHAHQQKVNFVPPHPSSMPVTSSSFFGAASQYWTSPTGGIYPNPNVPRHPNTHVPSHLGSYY
Procedure, shortened: (§1)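 Beads coated with glutathione captured GST-fused human transcription factors that had been expressed in yeast, and the factors were then given DNA barcodes and pooled with a tag-only sample. The pools were incubated with 200 nmole of a random double-stranded 16-mer DNA library in Tris/NaCl/DTT/glycerol buffer for 30 min at room temperature, washed, crosslinked with 0.1% formaldehyde and proximity-ligated with BsaI/T4 ligase at 37 °C for 1 h. PCR amplification and Illumina NextSeq500 sequencing came last. Binding signal is each hexamer's read frequency for a factor divided by its frequency for the tag-only sample.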

[2] = target: T2, ELK1 (Homo sapiens, UniProt P19419 1-428)
T2 sequence: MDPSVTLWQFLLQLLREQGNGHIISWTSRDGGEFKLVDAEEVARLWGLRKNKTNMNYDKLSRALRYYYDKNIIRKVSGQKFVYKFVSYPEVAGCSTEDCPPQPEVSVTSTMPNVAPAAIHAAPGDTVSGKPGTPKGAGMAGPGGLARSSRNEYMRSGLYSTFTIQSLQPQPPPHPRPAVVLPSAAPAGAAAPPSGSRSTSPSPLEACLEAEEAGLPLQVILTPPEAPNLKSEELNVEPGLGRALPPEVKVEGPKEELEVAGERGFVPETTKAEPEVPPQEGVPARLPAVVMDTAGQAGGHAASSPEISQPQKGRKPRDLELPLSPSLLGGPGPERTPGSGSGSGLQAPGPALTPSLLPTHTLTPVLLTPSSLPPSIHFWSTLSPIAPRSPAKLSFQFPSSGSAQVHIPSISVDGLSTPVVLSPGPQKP
Procedure, shortened: as §1

[3] = target: T3, GABPA (Homo sapiens, UniProt Q06546 1-454)
T3 sequence: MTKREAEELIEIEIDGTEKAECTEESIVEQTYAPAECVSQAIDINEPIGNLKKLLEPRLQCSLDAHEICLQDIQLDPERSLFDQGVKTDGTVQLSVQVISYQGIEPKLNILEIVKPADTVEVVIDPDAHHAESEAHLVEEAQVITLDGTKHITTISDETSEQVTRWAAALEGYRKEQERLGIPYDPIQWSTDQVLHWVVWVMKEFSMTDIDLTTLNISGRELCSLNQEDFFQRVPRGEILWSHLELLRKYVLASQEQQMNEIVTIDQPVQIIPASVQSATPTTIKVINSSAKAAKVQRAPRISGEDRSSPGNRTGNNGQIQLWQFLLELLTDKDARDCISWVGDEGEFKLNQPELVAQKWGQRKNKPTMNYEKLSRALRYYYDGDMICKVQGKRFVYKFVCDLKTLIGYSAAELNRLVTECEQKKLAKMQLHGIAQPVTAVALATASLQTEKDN
Procedure, shortened: as §1

[4] = target: T4, ERG (Homo sapiens, UniProt P11308 1-479)
T4 sequence: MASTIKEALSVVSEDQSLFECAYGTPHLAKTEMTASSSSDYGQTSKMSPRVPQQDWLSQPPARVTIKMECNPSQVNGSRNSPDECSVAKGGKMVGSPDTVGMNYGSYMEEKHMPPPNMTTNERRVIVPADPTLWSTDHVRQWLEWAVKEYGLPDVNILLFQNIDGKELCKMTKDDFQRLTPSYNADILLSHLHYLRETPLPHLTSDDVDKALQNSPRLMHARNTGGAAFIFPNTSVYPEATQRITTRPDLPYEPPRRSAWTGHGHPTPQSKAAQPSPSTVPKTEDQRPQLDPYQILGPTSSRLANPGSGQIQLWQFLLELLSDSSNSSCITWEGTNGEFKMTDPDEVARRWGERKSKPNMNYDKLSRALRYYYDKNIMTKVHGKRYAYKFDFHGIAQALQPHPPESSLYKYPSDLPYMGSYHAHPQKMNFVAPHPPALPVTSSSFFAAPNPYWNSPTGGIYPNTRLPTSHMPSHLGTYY
Procedure, shortened: as §1

[5] = target: ELF1 (Homo sapiens, UniProt P32519 1-619)
Procedure, shortened: as §1

[6] = target: T5, EHF (Homo sapiens, UniProt Q9NZC4 1-300)
T5 sequence: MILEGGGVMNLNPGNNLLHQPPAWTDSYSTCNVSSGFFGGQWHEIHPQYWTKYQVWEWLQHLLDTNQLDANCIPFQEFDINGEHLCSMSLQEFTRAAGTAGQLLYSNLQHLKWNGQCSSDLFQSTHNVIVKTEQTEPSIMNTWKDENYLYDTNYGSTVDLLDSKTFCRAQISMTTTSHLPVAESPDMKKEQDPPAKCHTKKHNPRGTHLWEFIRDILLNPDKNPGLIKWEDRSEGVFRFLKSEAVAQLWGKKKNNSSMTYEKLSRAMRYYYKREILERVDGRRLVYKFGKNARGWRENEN
Procedure, shortened: as §1

[7] = target: SPI1 (Homo sapiens, UniProt P17947 1-270)
Procedure, shortened: as §1

[8] = target: SPIB (Homo sapiens, UniProt Q01892 1-262)
Procedure, shortened: as §1

[9] = target: T6, ELK3 (Homo sapiens, UniProt P41970 1-407)
T6 sequence: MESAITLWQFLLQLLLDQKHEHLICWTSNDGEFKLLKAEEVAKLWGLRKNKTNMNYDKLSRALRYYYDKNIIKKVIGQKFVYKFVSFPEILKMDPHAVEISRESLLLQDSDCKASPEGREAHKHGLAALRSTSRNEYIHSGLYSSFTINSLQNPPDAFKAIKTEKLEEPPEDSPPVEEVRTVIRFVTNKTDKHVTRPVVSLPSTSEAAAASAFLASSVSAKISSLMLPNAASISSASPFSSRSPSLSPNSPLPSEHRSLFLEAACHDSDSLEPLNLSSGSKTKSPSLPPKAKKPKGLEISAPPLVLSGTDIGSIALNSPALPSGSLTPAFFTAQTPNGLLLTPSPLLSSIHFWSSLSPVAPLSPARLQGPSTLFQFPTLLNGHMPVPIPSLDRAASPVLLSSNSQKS
Procedure, shortened: as §1

[10] = target: T7, FEV (Homo sapiens, UniProt Q99581 1-238)
T7 sequence: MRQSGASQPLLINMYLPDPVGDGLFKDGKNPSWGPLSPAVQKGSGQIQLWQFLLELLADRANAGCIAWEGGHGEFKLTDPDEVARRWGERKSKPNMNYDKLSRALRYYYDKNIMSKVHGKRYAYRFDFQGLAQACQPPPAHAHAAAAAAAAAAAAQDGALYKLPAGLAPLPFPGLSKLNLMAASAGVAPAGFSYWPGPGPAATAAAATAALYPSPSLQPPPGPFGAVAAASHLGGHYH
Procedure, shortened: as §1

[11] = target: ETV5 (Homo sapiens, UniProt P41161 1-510)
Procedure, shortened: as §1

[12] = target: T8, SPIC (Homo sapiens, UniProt Q8N5J4 1-248)
T8 sequence: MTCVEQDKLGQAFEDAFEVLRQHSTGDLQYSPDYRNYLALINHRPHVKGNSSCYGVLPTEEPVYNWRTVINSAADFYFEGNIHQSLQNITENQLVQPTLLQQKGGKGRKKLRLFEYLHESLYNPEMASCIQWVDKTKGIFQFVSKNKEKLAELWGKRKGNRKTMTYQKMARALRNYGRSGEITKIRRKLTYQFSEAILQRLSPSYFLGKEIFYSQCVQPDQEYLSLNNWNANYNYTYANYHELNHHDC
Procedure, shortened: as §1

[13] = target: ELF4 (Homo sapiens, UniProt Q99607 1-663)
Procedure, shortened: as §1

[14] = target: T9, ELK4 (Homo sapiens, UniProt P28324-2 1-405)
T9 sequence: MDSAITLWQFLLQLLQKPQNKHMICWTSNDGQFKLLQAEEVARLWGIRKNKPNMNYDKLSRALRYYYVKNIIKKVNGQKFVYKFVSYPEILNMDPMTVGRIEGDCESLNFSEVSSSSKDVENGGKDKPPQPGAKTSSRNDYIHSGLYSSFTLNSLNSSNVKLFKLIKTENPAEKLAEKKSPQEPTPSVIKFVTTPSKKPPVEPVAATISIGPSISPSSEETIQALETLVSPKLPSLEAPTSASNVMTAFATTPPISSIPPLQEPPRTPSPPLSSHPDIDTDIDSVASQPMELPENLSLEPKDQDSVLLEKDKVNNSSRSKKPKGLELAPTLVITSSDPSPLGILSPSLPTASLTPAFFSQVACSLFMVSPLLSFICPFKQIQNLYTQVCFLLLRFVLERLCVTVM
Procedure, shortened: as §1

[15] = target: T10, ETV2 (Homo sapiens, UniProt O00321 1-342)
T10 sequence: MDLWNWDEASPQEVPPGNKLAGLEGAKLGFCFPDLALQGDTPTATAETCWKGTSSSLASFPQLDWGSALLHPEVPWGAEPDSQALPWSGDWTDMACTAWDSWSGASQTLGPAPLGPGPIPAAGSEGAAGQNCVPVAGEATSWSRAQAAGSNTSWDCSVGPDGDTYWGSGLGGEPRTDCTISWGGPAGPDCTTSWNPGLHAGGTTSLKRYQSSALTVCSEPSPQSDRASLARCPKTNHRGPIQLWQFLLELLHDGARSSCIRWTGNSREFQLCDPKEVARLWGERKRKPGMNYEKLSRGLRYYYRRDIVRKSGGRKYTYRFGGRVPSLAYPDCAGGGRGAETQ
Procedure, shortened: as §1

[16] = target: T11, ELF3 (Homo sapiens, UniProt P78545 1-371)
T11 sequence: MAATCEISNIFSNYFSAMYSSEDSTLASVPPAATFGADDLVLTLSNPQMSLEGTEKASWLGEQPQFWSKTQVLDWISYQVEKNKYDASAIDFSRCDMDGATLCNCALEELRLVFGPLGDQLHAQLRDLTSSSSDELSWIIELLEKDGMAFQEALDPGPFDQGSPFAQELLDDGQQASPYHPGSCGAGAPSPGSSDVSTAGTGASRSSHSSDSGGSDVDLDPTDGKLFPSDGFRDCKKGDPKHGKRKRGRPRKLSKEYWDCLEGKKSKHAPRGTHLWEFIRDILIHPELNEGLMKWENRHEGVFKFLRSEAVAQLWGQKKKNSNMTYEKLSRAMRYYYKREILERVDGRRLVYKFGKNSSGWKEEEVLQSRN
Procedure, shortened: as §1

[17] = target: ETV1 (Homo sapiens, UniProt P50549 1-477)
Procedure, shortened: as §1

Sequence of ETV5 (P41161 whole entry): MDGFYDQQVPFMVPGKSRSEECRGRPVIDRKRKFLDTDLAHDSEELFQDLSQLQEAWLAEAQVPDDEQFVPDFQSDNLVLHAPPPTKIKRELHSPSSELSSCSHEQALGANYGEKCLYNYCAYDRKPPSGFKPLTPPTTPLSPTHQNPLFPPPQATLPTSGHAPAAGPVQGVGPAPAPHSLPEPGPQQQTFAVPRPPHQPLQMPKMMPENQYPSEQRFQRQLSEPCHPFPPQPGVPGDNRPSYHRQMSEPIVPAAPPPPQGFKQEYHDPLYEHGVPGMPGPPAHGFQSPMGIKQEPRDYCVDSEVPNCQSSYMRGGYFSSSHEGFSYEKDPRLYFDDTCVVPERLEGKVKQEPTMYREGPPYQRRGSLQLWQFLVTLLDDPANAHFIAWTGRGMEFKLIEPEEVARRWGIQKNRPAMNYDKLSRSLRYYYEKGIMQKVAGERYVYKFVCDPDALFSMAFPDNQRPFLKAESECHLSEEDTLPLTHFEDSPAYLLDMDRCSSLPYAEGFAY
Sequence of ELF4 (Q99607 whole entry): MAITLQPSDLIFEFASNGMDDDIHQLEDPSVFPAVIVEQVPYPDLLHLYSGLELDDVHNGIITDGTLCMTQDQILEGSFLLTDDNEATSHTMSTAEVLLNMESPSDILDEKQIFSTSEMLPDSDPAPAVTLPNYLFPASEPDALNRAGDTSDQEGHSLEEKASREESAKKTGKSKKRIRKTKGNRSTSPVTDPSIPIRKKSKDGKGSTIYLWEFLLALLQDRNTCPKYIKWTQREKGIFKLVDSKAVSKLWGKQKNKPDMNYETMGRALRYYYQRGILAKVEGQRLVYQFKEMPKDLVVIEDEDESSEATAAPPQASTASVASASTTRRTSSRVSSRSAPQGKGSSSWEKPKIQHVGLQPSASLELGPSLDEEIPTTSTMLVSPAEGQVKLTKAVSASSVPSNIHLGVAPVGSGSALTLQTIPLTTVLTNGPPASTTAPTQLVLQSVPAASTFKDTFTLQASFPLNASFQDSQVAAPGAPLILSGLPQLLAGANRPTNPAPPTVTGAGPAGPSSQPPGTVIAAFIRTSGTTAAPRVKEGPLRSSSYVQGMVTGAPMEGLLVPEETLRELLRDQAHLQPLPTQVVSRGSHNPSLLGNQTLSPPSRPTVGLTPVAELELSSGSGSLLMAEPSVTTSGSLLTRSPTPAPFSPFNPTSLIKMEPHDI
Sequence of ELF1 (P32519 whole entry): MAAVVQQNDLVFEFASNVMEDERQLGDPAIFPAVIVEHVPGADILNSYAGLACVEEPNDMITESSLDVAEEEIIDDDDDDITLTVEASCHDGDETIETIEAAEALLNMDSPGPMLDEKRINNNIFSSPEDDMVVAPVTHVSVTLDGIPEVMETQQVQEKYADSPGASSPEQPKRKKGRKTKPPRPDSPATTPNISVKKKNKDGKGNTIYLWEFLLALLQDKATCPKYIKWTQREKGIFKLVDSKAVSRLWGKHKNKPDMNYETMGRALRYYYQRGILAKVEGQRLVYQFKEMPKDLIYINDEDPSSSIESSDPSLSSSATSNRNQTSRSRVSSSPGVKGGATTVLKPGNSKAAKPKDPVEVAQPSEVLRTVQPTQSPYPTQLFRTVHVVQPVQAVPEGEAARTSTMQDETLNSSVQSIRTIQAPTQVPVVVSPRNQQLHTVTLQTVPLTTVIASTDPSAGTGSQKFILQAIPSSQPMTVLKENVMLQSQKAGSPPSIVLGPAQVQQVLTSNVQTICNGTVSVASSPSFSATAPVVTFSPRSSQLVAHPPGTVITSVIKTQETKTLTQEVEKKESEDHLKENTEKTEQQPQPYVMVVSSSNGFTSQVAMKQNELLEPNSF
Sequence of SPIB (Q01892 whole entry): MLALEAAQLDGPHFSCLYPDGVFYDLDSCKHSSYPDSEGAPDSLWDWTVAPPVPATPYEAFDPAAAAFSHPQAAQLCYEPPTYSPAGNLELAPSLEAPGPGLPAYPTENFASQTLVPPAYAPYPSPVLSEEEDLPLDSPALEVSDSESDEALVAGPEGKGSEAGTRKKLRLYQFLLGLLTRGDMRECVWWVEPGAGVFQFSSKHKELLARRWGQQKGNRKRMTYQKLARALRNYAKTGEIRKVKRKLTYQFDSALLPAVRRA
Sequence of ETV1 (P50549 whole entry): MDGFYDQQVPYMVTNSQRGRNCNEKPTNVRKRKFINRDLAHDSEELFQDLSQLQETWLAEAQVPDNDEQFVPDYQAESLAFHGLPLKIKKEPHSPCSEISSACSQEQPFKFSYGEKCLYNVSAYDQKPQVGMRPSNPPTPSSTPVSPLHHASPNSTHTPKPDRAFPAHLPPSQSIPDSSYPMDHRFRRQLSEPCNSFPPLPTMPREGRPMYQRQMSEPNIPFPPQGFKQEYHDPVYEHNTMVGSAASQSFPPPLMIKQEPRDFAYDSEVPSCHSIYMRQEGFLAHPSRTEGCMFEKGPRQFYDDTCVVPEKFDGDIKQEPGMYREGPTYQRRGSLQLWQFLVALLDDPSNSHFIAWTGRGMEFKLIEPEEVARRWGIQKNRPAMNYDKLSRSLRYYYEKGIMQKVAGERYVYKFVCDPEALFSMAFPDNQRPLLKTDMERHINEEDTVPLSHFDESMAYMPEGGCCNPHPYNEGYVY

For CTGGTC, the binding signal [1] was 1.11 fold enrichment (6-mer frequency, TF over GST control), the binding signal [2] was 1.23 fold enrichment (6-mer frequency, TF over GST control) and the binding signal [3] was 1.25 fold enrichment (6-mer frequency, TF over GST control). The binding signal [4] was 1.2 fold enrichment (6-mer frequency, TF over GST control), the binding signal [5] was 1.15 fold enrichment (6-mer frequency, TF over GST control) and the binding signal [6] was 1.2 fold enrichment (6-mer frequency, TF over GST control). The binding signal [7] was 1.13 fold enrichment (6-mer frequency, TF over GST control), the binding signal [8] was 1.35 fold enrichment (6-mer frequency, TF over GST control) and the binding signal [9] was 1.09 fold enrichment (6-mer frequency, TF over GST control). For the same sequence, the binding signal [10] was 1.11 fold enrichment (6-mer frequency, TF over GST control), the binding signal [11] was 1.22 fold enrichment (6-mer frequency, TF over GST control) and the binding signal [12] was 1.2 fold enrichment (6-mer frequency, TF over GST control). The binding signal [13] was 1.16 fold enrichment (6-mer frequency, TF over GST control), the binding signal [14] was 1.19 fold enrichment (6-mer frequency, TF over GST control) and the binding signal [15] was 1.27 fold enrichment (6-mer frequency, TF over GST control). The binding signal [16] was 1.05 fold enrichment (6-mer frequency, TF over GST control) and the binding signal [17] was 1.07 fold enrichment (6-mer frequency, TF over GST control).
